This is a sample that favours compounds with a hit; in the whole collection about 7.9% have one here.
HCV inhibitor: blocks hepatitis C virus; Huh7.5.1 HCVcc-Cre infection, luciferase reporter, 44 h; AID 651820; Potency, µM (highest dose often 41.8 µM), inactives show at the top dose activity change, negative = inhibition, most hits filed as inhibitors; hit rate 3.4% among 340,000; active = well fitted inhibition curve with a large enough effect; inconclusive = small, poorly fitted or top-dose-only effect, or another doubt; inactive = no such curve, though single readings can be large or run the other way; note: potency is the fitted concentration of half-maximal effect
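Cells seeded at 1,000/well and cultured 4 h, then compounds added followed by HCVcc-Cre virus (~0.5 moi). After 44 h further culture, luciferase substrate was added, plates held 15 min at room temperature, and luminescence read for 15 sec.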
FMDV inh: blocks foot and mouth disease virus | hit rate 1.2% among 410,000 | FMDV antiviral cell-based qHTS | Potency, µM (highest dose often 57.9 µM), inactives show top-dose activity change, negative = inhibition, actives largely listed as inhibitors | AID 1159524; calls by dose curve; tested in HEK293T cells; note: read-out not given here; potency is the fitted concentration of half-maximal effect; nearly all actives have a fitted effect of over 45% in size
Marburg entry inh: Marburg virus entry inhibition; Marburg virus pseudotyped entry inhibition, cell reporter; Potency, µM (top dose mostly 37.8 µM), without a hit: at the top dose activity change, negative = inhibition, usual class: inhibitors; hit rate 1.8% among 300,000; calls by dose curve; tested in HEK293 cells; note: potency is the fitted concentration of half-maximal effect
HCMV antiviral: blocks human cytomegalovirus replication; activity change, negative = inhibition, % at 57.5 µM; HFF cells, HCMV-luciferase reporter, 72 h; active compounds read low; AID 1259415; hit rate 4.5% among 410,000; in the data active = activity change below about -60%; inconclusive = no clear call, values can overlap the other calls; inactive = above about -39%
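After 16 h attachment at 37C, HFF cells received test compound and HCMV-luciferase (1 PFU/cell); reporter luminescence read 72 h later, data normalized against buffer-only and known inhibitor Salinomycin.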
LASV entry inh: Lassa virus entry inhibition; Lassa virus pseudotype entry inhibition, cell reporter; AID 540256; hit rate 1.2% among 300,000; Potency, µM (series often up to 37.9 µM), for the others: at the highest dose activity change, negative = inhibition, most hits filed as inhibitors; calls by dose curve; tested in HEK293 cells; note: potency is the fitted concentration of half-maximal effect; nearly all actives have a fitted effect of over 50% in size
* = called active by the depositor; ? = inconclusive; nt = no result shown; [ ] = dose if it differs, or a comment. % is set by controls: 0 for no effect and ±100 for the full control effect.

SMILES	HCV inhibitor	FMDV inh	Marburg entry inh	HCMV antiviral	LASV entry inh
CCCCNC(=O)c1nc2ccccc2nc1-c1ccc(F)cc1	nt	nt	nt	-1.7	nt
NC(=O)c1ccc(NC(=O)COC(=O)c2c3c(nc4ccccc24)/C(=C\c2cccs2)CCC3)cc1	?	-26.0%	?	-4.1	?
Cc1nc2sc(C(c3ccco3)N3CCN(c4ccccc4)CC3)c(O)n2n1 (stereo not given)	10.7%	-10.6%	nt	-100.0*	nt
COc1cc(SC)ccc1C(=O)Nc1ccon1	?	52.7%	11.9%	-107.5*	?
COc1cc2c(cc1NC(=O)Nc1ccc(F)cc1)oc1ccccc12	?	-4.9%	0.3%	-65.6*	2.1%
Cc1cc(=O)oc2c3c(cc(OCC(=O)NCCC(=O)O)c12)OC(C)(C)CC3	15.6%	-9.1%	nt	-4.8	nt
O=C(Nc1cccc(-c2nc3ccccc3[nH]2)c1)c1c(F)cccc1F	nt	-10.9%	nt	63.8	15.6%[46.1 µM]
COc1cccc(C2C(=O)N(C3CCCCC3)CC(=O)N2Cc2ccc(Cl)cc2)c1 (stereo not given)	nt	1.4%	nt	-68.2*	-14.8%[46.1 µM]
COc1ccc2noc3c2c1C(=O)c1ccccc1-3	?	-15.1%	nt	-9.1	nt
COc1ccc(CCC(=O)Nc2cccc(S(=O)(=O)N3CCCCCC3)c2)cc1OC	?	?	nt	-17.7	nt
CCCOc1cccc(C(=O)Nc2ccc(-c3nc4ccccc4s3)c(Cl)c2)c1	nt	2.0%	?	?	0.6%[46.1 µM]
CC(C)N(Cc1ccccc1)C(=O)C1CCCN(c2ncnc3c2nc2n3CCCCC2)C1 (stereo not given)	?	?	nt	-60.4*	nt
CCOC(=O)C1CCCN(C(=O)c2cc3c(Cl)nc4ccccc4c3s2)C1 (stereo not given)	nt	?	8.3%[46.1 µM]	-76.7*	9.1%[46.1 µM]
COc1cc(NC(=O)COc2ccc(-n3ccnc3)cc2)cc(OC)c1	?	?	-10.4%[46.1 µM]	-86.7*	4.1%
Cc1nc2sc(C(c3ccc(Cl)cc3)N3CCOCC3)c(O)n2n1 (stereo not given)	13.5%	-2.4%	-18.6%	-100.6*	-16.9%
COc1ccc(NC(=O)CSc2nc3c(oc4ccccc43)c(=O)n2-c2ccc(C)c(C)c2)cc1	nt	-2.0%	-30.0%[46.1 µM]	-6.6	nt
COc1ccc(CCC(=O)Nc2c(-c3ccc(N(C)C)cc3)[nH][nH]c2=O)cc1	nt	-9.3%	nt	-68.0*	nt
Cc1nnc2c(Oc3ccccc3)nc3ccccc3n12	20.6%	0.0%	?	?	2.8%
O=C(CSC1=NC2(CCCCCC2)N=C1c1ccccc1)Nc1ccc2c(c1)OCCO2	?	-21.8%	?	?	?
CCn1ncc(CNC(=O)CCSc2nc(-c3ccco3)cc(C(F)(F)F)n2)c1C	10µM*	?	?	-17.8	-11.6%
Cc1cccc(NC(=O)c2ccc3snnc3c2)c1	nt	21.0%	23.9%[46.1 µM]	27.1	8.2%[46.1 µM]
C[C@@H]1CCCCO[C@@H](CN(C)S(=O)(=O)c2ccccc2)[C@@H](C)CN([C@H](C)CO)C(=O)c2cc(NS(=O)(=O)c3ccc(F)cc3)ccc2O1	nt	-12.5%	nt	15.8	nt
Cc1c(CN2CCCC(CO)(Cc3cccc(Cl)c3)C2)cnn1C (stereo not given)	-15.6%	1.3%	?	-19.9	2.1%[46.1 µM]
CC1=C(C(=O)Nc2ccc(C)c(C)c2)C2(CCCCCC2)OC1=O	nt	12.6%	nt	0.0	-10.9%[46.1 µM]
O=C(CC1NCCc2ccccc21)Nc1ccc(Oc2ccccc2)cc1 (stereo not given)	11.2µM*	?	?	?	6.3%
SMILES	HCV inhibitor	FMDV inh	Marburg entry inh	HCMV antiviral	LASV entry inh
O=C(CCNS(=O)(=O)c1ccc2c(c1)CCN2C(=O)C1CC1)N1CCN(c2ccccc2F)CC1	nt	0.0%	nt	-14.4	-10.1%[46.1 µM]
C[C@H](CO)N1C[C@H](C)[C@@H](CN(C)C(=O)Nc2cccc(F)c2)OCc2cn(nn2)CCCC1=O	nt	nt	nt	23.9	nt
C#CCOc1cc(C2C3=C(COC3=O)Nc3cc4c(cc32)OCO4)ccc1OC (stereo not given)	-4.4%	-21.4%	nt	4.0	nt
Cc1c(Cl)cccc1NC(=O)CN1C(=O)COc2ccc(S(=O)(=O)N3CCCCCC3)cc21	nt	-6.2%	nt	11.9	6.2%[46.1 µM]
CCCN(CCC)c1nc(-c2ccccn2)nc2ccccc12	?	?	?	-100.0*	?
CN(CC(=O)Nc1ccc(Cl)cc1)CC(=O)Nc1sc2c(c1C(N)=O)CCC2	nt	?	nt	18.1	nt
Cc1cccc(NC(=O)[C@H](Cc2c[nH]c3ccccc23)NC(=O)[C@@H]2Cc3ccccc3CN2)c1	3.98µM*	-3.5%	nt	nt	nt
COc1cc(CNCCc2ccccc2)cc(Br)c1OCC(=O)Nc1ccccc1C	?	-13.8%	20.6µM*	-30.4	3.3%
Cc1cc(C)c2cc(C#N)c(NCCNC(=O)c3cccnc3)nc2c1	nt	-11.1%	nt	50.3	nt
CCN(CC(=O)NCc1cccs1)C(=O)/C=C/c1ccc(OC)cc1OC	20µM*	21.9%	-21.8%	-9.3	-2.5%
O=C1c2ccccc2-c2onc3ccc(NCCCn4ccnc4)c1c23	12.6µM*	nt	?	nt	-21.2%
CC(C)OC(=O)c1ccc(NC(=O)CSc2nc3ncccc3[nH]2)cc1	11.2µM*	?	nt	-26.3	nt
Cc1ccccc1-c1cccc(CN2CCc3nnc(C(NS(C)(=O)=O)C(C)C)n3CC2)c1 (stereo not given)	nt	-3.1%	nt	nt	nt
O=C(COc1ccc2c(c1)CCC2)Nc1ccccn1	-10.4%	-87.3%	?	51.3	11.2µM*
Clc1ccc(-c2nnc(NCCN3CCCC3)c3ccccc23)cc1	?	0.891µM*	nt	-23.3	nt
CCOC(=O)c1c(NC(=O)COC(=O)c2ccccc2NC)sc(C(=O)N(C)C)c1C	12.6µM*	25.1µM*	?	-12.3	?
COc1ccc(CN(C)CC2CCCN(CCc3ccccc3C)C2)cc1O (stereo not given)	?	-11.0%	8.91µM*	-31.3	?
Cc1c(NC(=O)OCCNC(=O)COc2c(Cl)cccc2Cl)sc(=S)n1C	-16.9%	-19.8%	10.3%	21.3	-1.4%
O=C(COc1ccc(Br)cc1CO)Nc1ccccc1	15.8µM*	27.6%	0.3%	23.9	16.2%
COc1ccc(NC(=O)c2cc(-c3ccccc3)nc3c2cnn3C(C)C)cc1	-19.3%	39.8µM*	nt	-33.6	nt
Cc1c(NC(=O)c2cccc(-c3cc4ccccc4oc3=O)c2)cccc1-c1nc2ncccc2o1	?	-22.6%	?	-67.6*	?
CC(C)(C)C1CCc2c(sc3nc(-c4cc5cc(Cl)ccc5oc4=O)[nH]c(=O)c23)C1 (stereo not given)	nt	-3.4%	nt	-22.2	-2.7%[46.1 µM]
CC(C(=O)Nc1ccc([N+](=O)[O-])cc1)N1CCN(C/C=C/c2ccccc2)CC1 (stereo not given)	?	28.2µM*	12.6µM*	?	7.6%
CNC(=S)N1CCN(CCNC2=CC(=O)CC(C)(C)C2)CC1	3.1%	-8.9%	nt	-21.8	nt
CCN(CC)P(=O)(Nc1ccccc1Br)c1ccc(N(C)C)cc1NC(=O)c1ccco1 (stereo not given)	?	?	?	-60.5*	-17.4%[46.1 µM]
CCC1CCCCN1CCCNC(=O)c1ccc2c(=O)n(Cc3ccc(OC)cc3)c(=O)[nH]c2c1 (stereo not given)	14.1µM*	-26.1%	?	9.5	?

Screening results: PubChem, National Center for Advancing Translational Sciences (NCATS)
